FBW7 activator: activators of human E3 ligase FBW7; Q969H0; AlphaScreen FBW7–phospho-cyclin E peptide binding, activator screen; normalized activity (activation), % at 26.1 µM; actives 0.13% (n = 650,000); in the data active means normalized activity above about 1.9%;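 further: purified mutant Fbw7 with reduced substrate affinity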
MITF primary: human MITF inhibition, primary screen; O75030; AlphaScreen MITF homodimerization, bead proximity signal; inhibition, % at 2.6 µM; actives 0.91% (n = 650,000); in the data active means inhibition above about 50%
GPR151 ag: activators of human GPR151; Q8TDV0; PathHunter beta-arrestin GPR151 cells, luminescence; activation, % at 11.2 µM; actives 1% (n = 650,000); AID 1508602; in the data active means activation above about 4.9%
Target sequence (Q8TDV0 whole entry, looked up): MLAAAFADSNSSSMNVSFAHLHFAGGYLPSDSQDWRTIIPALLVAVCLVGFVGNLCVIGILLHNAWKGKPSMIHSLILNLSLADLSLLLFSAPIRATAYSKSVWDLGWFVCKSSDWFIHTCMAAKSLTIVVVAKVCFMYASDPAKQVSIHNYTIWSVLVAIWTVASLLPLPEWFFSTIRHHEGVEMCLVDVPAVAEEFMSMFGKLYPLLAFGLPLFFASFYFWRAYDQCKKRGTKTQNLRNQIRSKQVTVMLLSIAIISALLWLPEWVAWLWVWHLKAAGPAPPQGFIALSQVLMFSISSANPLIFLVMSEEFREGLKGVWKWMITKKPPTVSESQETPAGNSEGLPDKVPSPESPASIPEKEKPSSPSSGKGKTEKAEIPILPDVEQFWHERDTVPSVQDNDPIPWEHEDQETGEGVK
TEAD-YAP inh: TEAD-YAP interaction inhibition. HEK-TIYL cells, TEAD-Gal4/YAP UAS-luciferase luminescence. inhibition, % at 9.12 µM. actives 1.4% (n = 640,000). AID 1259422; in the data active means inhibition above about 32%
Large screens that a line does not name were inactive. An excerpt weighted towards active compounds, which were near 3.5% of everything screened.

CNc1c(C)ccc2c1C(=O)c1ccccc1C2=O	MITF primary 84
CC1=C(C(=O)N2CCOCC2)C(c2ccc(Cl)cc2)NC(=S)N1 (configuration not stated)	none
CCOC(=O)N/N=C/c1nc2ccccc2[nH]1	none
c1ccc(Nc2nc(Nc3ccc(-n4ccnc4)cc3)nc3c2ncn3-c2ccccc2)cc1	none
CC(C)CCCC(C)C1CCC2C3CC=C4CC(OC(=O)C56CC7CC(CC(C7)C5)C6)CCC4(C)C3CCC12C (configuration not stated)	none
Oc1c(C(c2ccncc2)N2CCCC2)ccc2cccnc12 (configuration not stated)	MITF primary 76
O=C(Nc1ccnc2ccccc12)c1ccc(Br)cc1	TEAD-YAP inh 60.5
CCN(CC)C(=O)C1c2cc(OC)c(OC)cc2C(=O)N2CCc3ccccc3C12 (configuration not stated)	none
C(=C\c1ccco1)/CN1CCOc2ccc(CN3CCN(c4ncccn4)CC3)cc2C1	none
CCOC(=O)C1C(=O)CC(C)(O)C(C(=O)OCC)C1c1ccc(C)cc1 (configuration not stated)	none
CCOc1ccc(N2C(=O)CC(SCCC(=O)Nc3ccc([N+](=O)[O-])cc3)C2=O)cc1 (configuration not stated)	none
CC(=O)NC1=NN(C(C)=O)C(C)(c2ccc3ccccc3c2)S1 (configuration not stated)	none
COC(=O)c1cccc2c1NC(C(=O)O)C1CC=CC21 (configuration not stated)	MITF primary 76.1
O=C(NCc1ccc2c(c1)OCO2)c1cc(-c2ccccc2Cl)nc2ccccc12	none
Cc1ccccc1CN1CCC(CN)CC1	none
CN(C)CCNc1ccn2ncc(-c3ccc4c(c3)OCO4)c2n1	FBW7 activator 2.0
COc1ccnc(N2CCC(NCc3cccc(N(C)C)c3)CC2)n1	none
CC(=O)OCC1OC(OC(C)(C)C)C(OC(C)=O)C(OC(C)=O)C1OC(C)=O (configuration not stated)	none
COc1ccc(-c2ccc(NS(=O)(=O)c3cc(C)cc(C)c3)cc2)nn1	FBW7 activator 1.9
CC1(C)C(=O)Nc2ccccc2N1C(=O)CN1C(=O)c2ccccc2C1=O	none
Cc1ccc(-n2nnnc2Sc2ccc([N+](=O)[O-])cc2C#N)cc1	TEAD-YAP inh 45
CCC[n+]1cccc2ccc3cccnc3c21	TEAD-YAP inh 54
O=C(COc1ccccc1)NC(=S)Nc1ccc(Cl)cn1	none
O=C(Nc1sc2c(c1C(=O)O)CCCCC2)c1ccccc1F	TEAD-YAP inh 56.4
COc1cc(CNc2nccn3c(-c4ccsc4)cnc23)cc(OC)c1OC	none
CC1CCc2sc(NC(=O)C3CC3)c(C(N)=O)c2C1 (configuration not stated)	none
O=C(NNC(=O)c1cccnc1SCc1cccc([N+](=O)[O-])c1)c1ccccn1	TEAD-YAP inh 39
Cc1ccccc1NC(=O)COc1ccc(Br)cc1C=O	TEAD-YAP inh 45
Cc1ccccc1C(=O)O/N=C(\N)c1ccccn1	TEAD-YAP inh 49
CC(=O)Oc1cc(N2CCOCC2)c(OC(C)=O)c2c1C(=O)c1ccccc1C2=O	TEAD-YAP inh 64
COc1ccc(C2CC(C(F)(F)F)n3nc(C(=O)Nc4cccc(C(C)O)c4)c(Cl)c3N2)cc1OC (configuration not stated)	none
Cc1ccccc1CC1(CO)CCCN(C(=O)CCc2ccncc2)C1 (configuration not stated)	none
Cc1ccc(SCCC(=O)Nc2nc3c(s2)CCCC3)cc1	none
Cc1oc(C)c2c(=O)cc(-c3ccc(O)c(O)c3)cc(O)c12	MITF primary 87
Cc1cnc(Nc2cccc(N(C)C)c2)nc1NCCN(C(C)C)C(C)C	none
Cc1cccc(-n2c(C)cc(/C=C3/C(=N)N4C=CSC4=NC3=O)c2C)c1C	TEAD-YAP inh 46
O=c1oc2ccc(Cl)cc2cc1-c1csc(Nc2ccccc2Cl)n1	none
O=C(c1ccccc1)N1CCN(c2nc3ccccc3s2)CC1	none
COc1cccc(-c2nc(-c3ccccn3)no2)c1	TEAD-YAP inh 86
Oc1c(CN2CCN(c3cccc(Cl)c3)CC2)cc(COCc2ccccc2)c2cccnc12	none
COc1cc2c(C#N)c(N3CCN(C/C=C/c4ccccc4)CC3)nc(N)c2c(N)n1	none
O=C(CN1CCN(C(c2ccccc2)c2ccccc2)CC1)NCc1cccs1	none

Screens as filed in PubChem.
